Most compounds without a hit are left out; they make up all but 11% or so of the library.
VP16 counter: VP16 counterscreen qHTS for inhibitors of ROR gamma transcriptional activity; Drosophila S2 Gal4-VP16 UAS-luciferase, luminescence, 20 h; 310,000 tested, 3.5% active; Potency, µM (top dose mostly 53.6 µM), inactives show at the highest dose activity, negative = inhibition, actives largely listed as inhibitors;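 also: Gal4-VP16 expression switched on by copper sulfate through the metallothionein promoter; potency is read from the fitted curve at half-maximal effect; % is scaled to controls: 0 for no effect and ±100 for the full control effect; nearly all actives have a fitted effect of over 50% in size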
RORg inh: qHTS for inhibitors of ROR gamma transcriptional activity. AID 2551, 2010. Drosophila S2 Gal4-RORgamma UAS-luciferase reporter, 20 h. 310,000 tested, 5.4% active. Potency, µM (doses to about 53.6 µM), without a hit: top-dose activity change, negative = inhibition, hits mostly inhibitors; also: potency is read from the fitted curve at half-maximal effect; % is scaled to controls: 0 for no effect and ±100 for the full control effect; nearly all actives have a fitted effect of over 60% in size
Target sequence (P51450 whole entry, looked up, the tested form may be a part): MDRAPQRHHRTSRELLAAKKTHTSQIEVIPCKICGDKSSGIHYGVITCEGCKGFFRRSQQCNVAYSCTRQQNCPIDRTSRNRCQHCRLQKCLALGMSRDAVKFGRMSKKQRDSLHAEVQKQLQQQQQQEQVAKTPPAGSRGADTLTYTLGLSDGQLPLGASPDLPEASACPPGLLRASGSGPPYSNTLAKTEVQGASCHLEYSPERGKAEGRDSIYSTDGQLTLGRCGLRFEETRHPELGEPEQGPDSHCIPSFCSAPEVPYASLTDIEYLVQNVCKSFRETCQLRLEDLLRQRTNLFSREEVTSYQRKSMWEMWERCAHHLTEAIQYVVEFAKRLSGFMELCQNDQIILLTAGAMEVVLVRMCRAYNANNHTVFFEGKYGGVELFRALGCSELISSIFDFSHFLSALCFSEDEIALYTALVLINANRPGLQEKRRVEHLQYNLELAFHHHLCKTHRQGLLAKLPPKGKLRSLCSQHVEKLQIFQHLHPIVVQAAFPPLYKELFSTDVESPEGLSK
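ROR gamma transcriptional activity was tracked as Gal4-UAS luciferase output in stably transfected Drosophila Schneider cells, with compound added 1 hr before 700 uM copper sulfate induction and a 20 hr ambient-temperature incubation.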
MCF10A rereplic: A quantitative high throughput screen for small molecules that induce DNA re-replication in MCF 10a normal breast cells; MCF 10A DNA re-replication, Hoechst nuclear intensity, 48 h; Potency, µM (doses to about 46.1 µM), inactives show at the highest dose activity, positive = re-replication, hits mostly activators; 350,000 tested, 2.9% active; also: potency is read from the fitted curve at half-maximal effect; % of control where 0% means no effect; nearly all actives have a fitted effect of over 50% in size
SW480 rerep: A quantitative high throughput screen for small molecules that induce DNA re-replication in SW480 colon adenocarcinoma cells. SW480 DNA re-replication, Hoechst DNA content imaging, 48 h. Potency, µM (highest dose often 46.1 µM), without a hit: at the highest dose re-replication activation, usual class: activators. 340,000 tested, 1.8% active. AID 624297, 2012; also: potency is read from the fitted curve at half-maximal effect; % of control where 0% means no effect; nearly all actives have a fitted effect of over 55% in size
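First, 250 cells per well were seeded. Next, compound or vehicle (23 nL) was pinned in, plates sat 48 hr at 37 C. Finally Hoechst was added for 40 min before fluorescence scanning.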
IL1B secr inh: qHTS for Inhibitors of Inflammasome Signaling: IL-1-beta AlphaLISA Primary Screen. activity change, % at 57.5 µM. THP-1 LPS/ATP IL-1B secretion, AlphaLISA, 16 h; stronger effect = lower value. 360,000 tested, 4.7% active; in the data active = activity change below about -50%; inconclusive = mostly about -30% to -49%; also: % is scaled to controls: 0 for no effect and ±100 for the full control effect
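Secreted IL-1B measured by AlphaLISA bead assay after 16 h compound exposure of THP-1 cells; compounds (final up to 57.5 uM) added 1 h before LPS (250 ng/mL) and ATP (1.25 mM) stimulation; lower signal means less secretion.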
The depositor's hits bear a star; ? = inconclusive; / = not tested or not shown; ! = not confirmed by another sample; [ ] = remark or other dose. Unless noted, calls follow the shape of the dose curve; as a rule, active = well fitted curve in the direction sought with a large enough effect; inconclusive = small, poorly fitted or top-dose-only effect, or another doubt; inactive = no such curve, though single readings can be large; an effect the other way counts as inactive or inconclusive.

SMILES	VP16 counter	RORg inh	MCF10A rereplic	SW480 rerep	IL1B secr inh
Cc1ccc(S(=O)(=O)CCc2nnc(NC(=O)c3ccccn3)s2)cc1	7.08µM*	?	-16.6%	-2.9%	0.0
CCN(CC)c1ccc(C(=O)NNC(=O)CCNC(=O)c2ccccc2)cc1	/	/	-7.1%	-4.0%	0.0
COc1ccc(C2c3ccc4ccccc4c3Oc3ncn(CCCN(C)C)c(=N)c32)cc1 (configuration not stated)	?	10µM*	20.6µM*	11.6µM*	-95.4*
Cc1cc(N(CCO)CCO)nc(-n2nc(C)cc2C)n1	10.5%	-29.7%	0.7%	-1.9%	-1.4
c1cc2cc(-c3c(-c4ccc5c(c4)OCO5)noc3-c3ccsc3)ccc2[nH]1	-7.1%	37.1%	?	-3.8%	-57.2*
CC(NC(=S)NCCc1ccccc1)C(c1cccs1)N1CCN(Cc2ccccc2)CC1 (configuration not stated)	?	5.01µM*	?	20.6µM*	-24.0
O=C(NCC(=O)N1CCCCC1)c1ccc(Cl)cc1Cl	0.2%	?	1.5%	1.9%	1.4
Cc1nc(=S)c2c([nH]1)-c1ccccc1CC21CCCCC1	1µM*	0.199µM*	1.9%	-12.0%	0.6
Cc1ccc(/C=N/NC(=O)c2nnn(-c3nonc3N)c2CSc2ccccc2)o1	11.2µM*	7.08µM*	15.4%	-20.0%	?
COC(=O)CC1C(=O)NCCN1C(=O)c1sc2ccccc2c1Cl (configuration not stated)	-1.9%	-26.2%	-2.0%	-11.0%	12.4
COC(=O)CCCC(=O)N1CCCC(C(=O)c2ccc(-c3ccccc3)cc2)C1 (configuration not stated)	29.7%	13.6%	-3.2%	-3.6%	8.8
NNc1ccc([N+](=O)[O-])c2[nH][nH]c(=O)c12	/	/	/	/	-29.9
COc1ccc2c(c1)OC[C@H]1[C@H]2N2C(=O)c3ccc(C)cc3NC(=O)[C@@]2(C)[C@H]1c1ccccc1	/	/	27.2%	14.1%	?
COc1ccc(-n2cc(-c3ccccc3)[n+]3c2CCCCC3)cc1	?	4.1%	22.9%	?	?
CCn1c(SCC(=O)Nc2ccc(Cl)cc2)nc2nc3c(cc2c1=O)CCCC3	12.6µM*	14.1µM*	14.1%	?	-64.0*
CC(=O)Nc1ccc(-c2csc(NNC(=O)c3ccc(C)cc3)n2)cc1	2.7%[10 µM]	-22.3%	-0.8%	14.0%	-12.4
C/C(N)=C(/C#N)C(=O)CSc1nnnn1-c1ccc(C)cc1C	12.6µM*	-25.1%	-5.8%	-0.3%	0.0
O=C(CSc1nc(C2CC2)nc2ccccc12)Nc1ccccc1N1CCOCC1	2.8%	?	?	?	-76.3*
C/C(=C\C(=S)Nc1ccccc1)Nc1cccc2ccccc12	?	15.8µM*	10.3%	-6.4%	-7.1
S=C(NCc1cccs1)Nc1ccccc1Cl	14.1µM*	12.6µM*	6.5%	-0.7%	-0.8
Cn1ncc(SCc2ccccc2)c(Cl)c1=O	15.8µM*	?	?	?	/
OCC1(CCOc2ccccc2)CCN(Cc2ccc3cccc(F)c3n2)CC1	-6.8%	-27.2%	?	?	?
O=C1/C(=N\S(=O)(=O)c2cccs2)C([n+]2ccccc2)=C([O-])c2ccccc21	?	-0.3%	17.5%	11.6µM*	-62.7*
COc1ccccc1NC(=S)NC1CCCCCCCCCCC1	?	2.82µM*	22.7%	-2.8%	5.1
CCCCn1nnnc1C(c1ccccc1)N1CCN(c2ncccc2C(F)(F)F)CC1 (configuration not stated)	/	/	/	/	-51.1*
SMILES	VP16 counter	RORg inh	MCF10A rereplic	SW480 rerep	IL1B secr inh
O=C(Nc1cccc(Cl)c1)c1csc([C@@H]2O[C@H](CO)[C@H](O)[C@H](O)[C@H]2O)n1	/	/	/	/	12.3
O=C(Nc1cccc(F)c1)C1CCCCC1	/	/	-1.8%	-56.9%	13.9
CCNC(=S)N1CCN(Cc2ccccc2)CC1	2.2%	-7.9%	-5.4%	-1.1%	-10.4
CC(=O)c1ccc(NS(=O)(=O)c2ccc(C)cc2)cc1	-8.6%	20.8%	?	-3.7%	16.1
O=c1[nH]c(C2CCN(S(=O)(=O)c3ccc4c(c3)OCCO4)CC2)nc2c1nnn2Cc1cccc(F)c1	0.0%	26.3%	15.8%	?	-3.5
COc1cccc(NC(=O)c2ncc(Cl)c(Cl)c2Cl)c1	?	4.4%	1.5%	6.0%	-14.8
Cc1ccccc1C(=O)Nc1nnc(-c2ccc(F)cc2)o1	0.447µM*	1.26µM*	10.1%	8.4%	68.7
Cc1ccc(S(=O)(=O)OCC2CN3C(CCC(C)C3c3ccc(Br)cc3)C(=O)O2)cc1 (configuration not stated)	-5.6%[10 µM]	15.9%[10 µM]	/	/	/
CC(C)[C@H](NC(=O)[C@@H]1CSSC[C@H](NC(=O)[C@H](CC(=O)O)NC(=O)[C@H](C)NC(=O)[C@@H](NC(=O)CNC(=O)[C@H](C)N)[C@@H](C)O)C(=O)N[C@@H](Cc2ccccc2)C(=O)N[C@@H](Cc2c[nH]c3ccccc23)C(=O)N[C@@H](CCCCN)C(=O)N[C@@H](Cc2ccc(O)cc2)C(=O)N1)C(=O)O	-14.7%	14.7%	/	/	/
CC(C)(C)c1ccc(Cn2c(=N)n(CC(O)c3ccco3)c3ccccc32)cc1 (configuration not stated)	?	?	?	?	-67.4*
Cc1cc(OCC(=O)N(C(C)C)C(C)C)ccc1Cl	?	1.58µM*	-6.1%	-1.8%	-7.4
CN1CCN(c2ncnc3ccc(-c4cccc(C#N)c4)cc23)CC1	1.4%	?	/	/	/
Cc1ccc(Nc2nc3ccccc3c(=O)s2)cc1C	3.55µM*	2.82µM*	-5.8%	-81.6%	0.0
CCN1C(=O)[C@H]2[C@@H](c3ccc(C)cc3)N3C(=O)N(c4ccccc4)C(=O)[C@@]3(CC)[C@H]2C1=O	17.5%	21.4%	?	?	6.0
Cc1cccc(NC(=O)N2CCC(C(=O)c3ccc(F)cc3)CC2)c1	-12.3%	18.1%	-0.3%	2.31µM*	-14.0
CC(NC(=O)Cc1ccccc1)C(c1ccccc1)N1CCOCC1 (configuration not stated)	2.5%	-9.3%	-4.3%	-5.7%	-64.2*
N#CC(=C(O)COC(=O)Cc1c[nH]c2ccccc12)c1nc2ccccc2[nH]1	/	/	?	-1.9%	39.7
S=C(NCCc1c[nH]c2ccccc12)NC1CCCC1	-8.6%	-5.5%	-3.8%	-0.6%	26.9
O=C1c2cc3c(cc2CCC1c1ccc2c(c1)OCO2)OCO3 (configuration not stated)	/	/	/	/	-9.5
O=C(C1CCCN(S(=O)(=O)c2ccccc2)C1)N1CCCCCC1 (configuration not stated)	-4.9%	0.1%	29.1%	0.517µM*!	-0.1

Source: PubChem BioAssay (National Center for Advancing Translational Sciences (NCATS))
